Here are results for 156 variants from a collection of fitness landscapes (doi:10.1126/science.1257360).

B1: PhoQ; a variant is named by its letters at X, in order, P23837 (parent)
chain: MKKLLRLFFPLSLRVRFLLATAAVVLVLSLAYGMVALIGYSVSFDKTTFRLLRGESNLFYTLAKWENNKLHVELPENIDKQSPTMTLIYDENGQLLWAQRDVPWLMKMIQPDWLKSNGFHEIEADVNDTSLLLSGDHSIQQQLQEVREDDDDAEMTHSVAVNVYPATSRMPKLTIVVVDTIPVELKSSYMVWSWFIYVLSANLLLVIPLLWVAAWWSLRPIEALAKEVRELEEHNRELLNPATTRELTSLVRNLNRLLKSERERYDKYRTTLTDLTHSLKTPLXXLQXXLRSLRSEKMSVSDAEPVMLEQISRISQQIGYYLHRASMRGGTLLSRELHPVAPLLDNLTSALNKVYQRKGVNISLDISPEISFVGEQNDFVEVMGNVLDNACKYCLEFVEISARQTDEHLYIVVEDDGPGIPLSKREVIFDRGQRVDTLRPGQGVGLAVAREITEQYEGKIVAGESMLGGARMEVIFGRQHSAPKDE

The full ranking holds about 140,000 sequences; the median of “enrichment ratio after two sorts for PhoP signalling” is about 0, and the highest 2% start at about 11. For the sample, the highest values were picked, then their nearest neighbours and some sequences at random.

Variants of B1 are the subject of the assay. The assay is described as follows: enrichment ratio after two sorts for PhoP signalling (ratio (wild type AVST 3.29)); higher = more functional. Conditions: with PhoP (E. coli).
As to AEYM, the enrichment ratio came to 3.72.

With ITKR, the enrichment ratio is at most 0.25. To SVFT belongs at most 0.25; to VISK, at most 0.25. For the variant LWWA, the enrichment ratio was at most 0.25. The result for NMII reads at most 0.25; that for TPVN, at most 0.25. To FWRY belongs at most 0.25. Take SCFG: the enrichment ratio was at most 0.25.

For the variant ITNE, the enrichment ratio is at most 0.25.

For the variant TRFM, the enrichment ratio is at most 0.25. With GRSR, the enrichment ratio is at most 0.25. For PKLW, the enrichment ratio is at most 0.25. To ECFL belongs at most 0.25; to NQDT, at most 0.25. For AEYY, the enrichment ratio is at most 0.25.

For the variant AEAD, the enrichment ratio is at most 0.25.

As for AENY, the enrichment ratio was found to be 5.26. To AEYQ belongs at most 0.25; to AEGY, 43.4. To AEAA belongs 12.1. For the variant SGEP, the enrichment ratio is at most 0.25.

In the case of INCT, the enrichment ratio is at most 0.25. With NFHN, the enrichment ratio was at most 0.25. To NMVN belongs at most 0.25. For DKLH, the enrichment ratio is at most 0.25.

Regarding PNLH, the enrichment ratio was at most 0.25.

As for ANTR, the enrichment ratio was at most 0.25. ANTE: the enrichment ratio was at most 0.25. To ANNK belongs 0.253; to ANTG, 1.58.

Regarding ANFC, the enrichment ratio is at most 0.25.

With ANTI, the enrichment ratio was determined as 11.4. To ANTA belongs 19.3; to ANTD, at most 0.25; to ANTS, 21.1.

On to ANTH, for which the enrichment ratio is 6.44.

For the variant ANTK, the enrichment ratio is at most 0.25. For ANTC, the enrichment ratio worked out at 63. MYDG: the enrichment ratio is at most 0.25. To PVQS belongs at most 0.25; to RRVW, at most 0.25. The result for HRAN reads at most 0.25; that for KEHR, at most 0.25.

Turning to SANM, the enrichment ratio was 9.22. As to NAVG, the enrichment ratio was at most 0.25. To EVLL belongs at most 0.25. To KQMR belongs at most 0.25; to STIQ, 14.

In the case of MEIQ, the enrichment ratio came out at 19.4.

Turning to KYIQ, the enrichment ratio is at most 0.25. As to SEFQ, the enrichment ratio was 6.8. As for MMIQ, the enrichment ratio was at most 0.25. To YTIQ belongs at most 0.25. To SEIQ belongs 22.9. The result for MDIQ reads 0.654; that for SEIE, at most 0.25. Regarding EGNN, the enrichment ratio was at most 0.25. To NRRY belongs at most 0.25. To THCI belongs 7.06; to ANVR, at most 0.25; to HNSH, at most 0.25. For HYAD, the enrichment ratio was at most 0.25.

With LNEM, the enrichment ratio was at most 0.25. The result for KKNT reads at most 0.25; that for GMLN, 0.729; that for SECN, 23.5.

Turning to GMCN, the enrichment ratio was found to be 13.6. The result for SNCN reads 7.42; that for TECN, 60.8; that for FQCN, at most 0.25. The result for GTCN reads 3.53; that for FCCN, at most 0.25.

In the case of KECN, the enrichment ratio is at most 0.25. Take FNCN: the enrichment ratio is at most 0.25. For the variant SELN, the enrichment ratio was determined as 8.08. The result for FECN reads 13. Consider KSEA, for which the enrichment ratio was at most 0.25. To VGRD belongs at most 0.25. In the case of RFAS, the enrichment ratio was at most 0.25. With LNVE, the enrichment ratio is at most 0.25.

Take GWCA: the enrichment ratio is at most 0.25. To ACRC belongs at most 0.25. Turning to RCNS, the enrichment ratio was at most 0.25. Regarding FSFI, the enrichment ratio was 0.694. To IGKY belongs at most 0.25. For SSNS, the enrichment ratio is 0.835. With FELN, the enrichment ratio turned out to be 13.7. To NECN belongs at most 0.25. Regarding FEWI, the enrichment ratio is at most 0.25. The result for DCCN reads at most 0.25; that for TCCN, 17.6. With QECN, the enrichment ratio was determined as 9.04. As to VECN, the enrichment ratio is at most 0.25.

Turning to FELA, the enrichment ratio stood at 2.53.

Turning to MECN, the enrichment ratio worked out at 12.6. As to MPYN, the enrichment ratio was at most 0.25. For DKHY, the enrichment ratio was at most 0.25. The result for CHTM reads at most 0.25; that for NPDP, at most 0.25; that for DDIR, at most 0.25. In the case of QAWM, the enrichment ratio is 10.8. Consider QAWS, for which the enrichment ratio came to 18.4.

For QAWL, the enrichment ratio was 19.9. To KAWL belongs at most 0.25.

On to NAWL, for which the enrichment ratio was at most 0.25.

Turning to QAWI, the enrichment ratio was at most 0.25.

With NGDG, the enrichment ratio is at most 0.25. In the case of NCII, the enrichment ratio was at most 0.25.

As for YKNN, the enrichment ratio was at most 0.25. Consider GHVH, for which the enrichment ratio is at most 0.25. Consider HGGE, for which the enrichment ratio is at most 0.25. As for LYYP, the enrichment ratio was at most 0.25. LFEG: the enrichment ratio was at most 0.25. Consider TESY, for which the enrichment ratio was 23.2.

NESY: the enrichment ratio is at most 0.25. To YTSY belongs at most 0.25; to GESY, 12.8; to GVSY, at most 0.25. The result for KQSY reads at most 0.25; that for SRSY, at most 0.25. The result for QESY reads at most 0.25. As for SQSY, the enrichment ratio came to 8.96. As for GEEY, the enrichment ratio was at most 0.25. Regarding SESY, the enrichment ratio turned out to be 25.4. For the variant STSY, the enrichment ratio came out at 11.6.

HTRW: the enrichment ratio is at most 0.25. The result for TYTW reads at most 0.25; that for RVSE, at most 0.25. PWWY: the enrichment ratio was at most 0.25. For GELC, the enrichment ratio was 8.26.

Consider IGYI, for which the enrichment ratio is at most 0.25. To YYAS belongs at most 0.25; to MESY, 14.8. SMSY: the enrichment ratio was found to be 11.4. In the case of KYSY, the enrichment ratio is at most 0.25. As for SPSY, the enrichment ratio was at most 0.25. As to SDSY, the enrichment ratio was at most 0.25. With NMSY, the enrichment ratio is at most 0.25. To MKSY belongs at most 0.25; to MMSY, 2.46; to SNSY, 12.8.

Turning to HYIP, the enrichment ratio was at most 0.25. Take DCSH: the enrichment ratio was at most 0.25.

With FPML, the enrichment ratio was at most 0.25. The result for YTML reads 5.16.

Take FTML: the enrichment ratio amounted to 12.

On to YCNL, for which the enrichment ratio is at most 0.25. For YYML, the enrichment ratio was at most 0.25.

FCML: the enrichment ratio was 21.1. For the variant KCML, the enrichment ratio was at most 0.25.

In the case of VCML, the enrichment ratio came to 10. To TCML belongs 16.7. To YCML belongs 12.7. With QPML, the enrichment ratio is at most 0.25. In the case of TYML, the enrichment ratio is 0.784.
